Most compounds without a hit are left out; they make up all but 5.5% or so of the library.
RORg inh = ROR gamma (mouse) transcription inhibition. 5.4% of 310,000 active. Drosophila S2 Gal4-RORgamma UAS-luciferase reporter, 20 h. Potency, µM (top dose mostly 53.6 µM), without a hit: top-dose activity change, negative = inhibition, hits mostly inhibitors; further: potency means the concentration at half of the fitted maximal effect; on the % scale 0 is the no-effect control and ±100 the full control effect; nearly all actives have a fitted effect of over 60% in size
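In this cell-based reporter format, copper sulfate (700 uM final) drives Gal4–ROR gamma fusion expression from a metallothionein promoter in Drosophila Schneider cells; compounds preincubated 1 hr, reporter read after 20 hr at ambient temperature.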
CBFb-RUNX1 inh = CBF-beta/RUNX1 interaction disruption; AlphaScreen CBFb-His/RUNX1-biotin binding, biochemical; Potency, µM (titrated, usually from 59.8 µM), for inactives: top-dose activity, negative = inhibition, hits mostly inhibitors; 230,000 tested, under 10 active; further: % of control where 0% means no effect
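Room-temperature protein-protein interaction test with 30 nM each of His-tagged CBF-beta and biotinylated RUNX1, 15 min with compound, then 90 min with nickel plus streptavidin beads. Signal read in AlphaScreen mode.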
MBNL1-CUG inh = MBNL1-poly(CUG) RNA binding inhibition; Potency, µM (doses to about 57.5 µM), inactives show at the highest dose activity change, negative = inhibition, usual class: inhibitors; Q9NR56; AID 2675; 0.036% of 280,000 active; TR-FRET MBNL1-His/biotin-(CUG)12 binding, 665/545 ratio; active means well fitted inhibition curve with a large enough effect in the signal ratio, with a control signal flat, not every such curve was filed as active; inconclusive means small, poorly fitted or top-dose-only effect, or effect the other way, or a change in a side signal; inactive means no such curve, though single readings can be large or run the other way; the % refers to the signal ratio; further: potency means the concentration at half of the fitted maximal effect; on the % scale 0 is the no-effect control and ±100 the full control effect
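Inhibition of protein-RNA binding appears as loss of TR-FRET between terbium anti-His antibody on MBNL1-His and streptavidin-XL665 on biotin-(CUG)12. Activity is normalized to buffer-only and uninhibited-complex controls.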
VP16 counter = Gal4-VP16 reporter inhibition counter-screen. Drosophila S2 Gal4-VP16 UAS-luciferase, luminescence, 20 h. 3.5% of 310,000 active. Potency, µM (top dose mostly 53.6 µM), inactives show at the top dose activity, negative = inhibition, actives largely listed as inhibitors. AID 2546;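 further: Gal4-VP16 expression switched on by copper sulfate through the metallothionein promoter; potency means the concentration at half of the fitted maximal effect; on the % scale 0 is the no-effect control and ±100 the full control effect; nearly all actives have a fitted effect of over 50% in size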
Six1-Eya2 inh = Six1/Eya2 interaction inhibition; AlphaScreen GST-Six1/His-Eya2 binding, biochemical; active compounds read low; 0.56% of 360,000 active; Q15475+O00167; activity change, % (test concentration not listed); in the data active means activity change below about -65%; inconclusive means mostly about -30% to -63%; further: on the % scale 0 is the no-effect control and ±100 the full control effect
Target sequence (O00167 whole entry, looked up): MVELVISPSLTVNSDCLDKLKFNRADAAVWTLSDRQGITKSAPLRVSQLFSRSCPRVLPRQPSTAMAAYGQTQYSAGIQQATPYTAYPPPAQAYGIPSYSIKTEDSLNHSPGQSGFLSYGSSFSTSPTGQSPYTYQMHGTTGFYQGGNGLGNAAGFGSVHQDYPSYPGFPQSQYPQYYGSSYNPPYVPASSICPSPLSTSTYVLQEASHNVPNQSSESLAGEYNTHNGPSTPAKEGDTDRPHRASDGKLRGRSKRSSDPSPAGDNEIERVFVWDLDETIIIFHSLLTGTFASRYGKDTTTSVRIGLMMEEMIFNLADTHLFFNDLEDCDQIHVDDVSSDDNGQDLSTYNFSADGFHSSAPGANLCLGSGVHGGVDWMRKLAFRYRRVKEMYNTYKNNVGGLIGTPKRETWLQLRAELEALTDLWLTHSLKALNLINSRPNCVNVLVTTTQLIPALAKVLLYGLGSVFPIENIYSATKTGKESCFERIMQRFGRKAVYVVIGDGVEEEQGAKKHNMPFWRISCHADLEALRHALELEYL
Target sequence (Q15475 whole entry, looked up): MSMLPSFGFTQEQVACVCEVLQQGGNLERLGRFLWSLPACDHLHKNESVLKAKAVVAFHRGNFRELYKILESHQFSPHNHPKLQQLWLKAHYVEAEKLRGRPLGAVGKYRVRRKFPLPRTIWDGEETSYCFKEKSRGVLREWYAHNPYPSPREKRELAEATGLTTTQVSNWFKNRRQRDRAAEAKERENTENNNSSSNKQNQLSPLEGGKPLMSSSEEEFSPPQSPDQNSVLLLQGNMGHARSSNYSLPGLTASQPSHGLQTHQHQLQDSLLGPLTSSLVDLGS
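AlphaScreen with GST-Six1 and His-Eya2 (5X mix: 250 nM and 500 nM), glutathione donor and nickel acceptor beads; buffer 50 mM Tris pH 8.0, 300 mM NaCl, 1 mM TCEP; 1 h at 37 C in the dark.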
CtBP-E1A blk = inhibitors of CtBP/E1A interaction; AlphaScreen GST-E1A/His-CtBP binding, 1536-well; active compounds read low; activity change, % (test concentration not listed); 0.49% of 340,000 active; AID 651724; in the data active means activity change below about -65%; inconclusive means mostly about -30% to -63%; further: on the % scale 0 is the no-effect control and ±100 the full control effect
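In 5 uL wells, 23 nL compound meets equimolar GST-E1A and His-CtBP (5X stock 125 nM each) for 2 h, 37 °C. Beads (5X, 50 ug/mL) then 1 h, 37 °C, dark.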
Active calls of the source: *; ? = inconclusive; . = no result given; [ ] = remark or other dose. Unless noted, the call rests on the fitted dose curve; in most records, active means well fitted curve in the direction sought with a large enough effect; inconclusive means small, poorly fitted or top-dose-only effect, or another doubt; inactive means no such curve, though single readings can be large; an effect the other way counts as inactive or inconclusive.

SMILES	RORg inh	CBFb-RUNX1 inh	MBNL1-CUG inh	VP16 counter	Six1-Eya2 inh	CtBP-E1A blk
CC(C)(C)c1ccc(CN2N=Nc3ccccc3S2(=O)=O)cc1	23%	0%	4%	1.6µM*	2	-2
CN(Cc1cccc2cnccc12)C(=O)CCc1nnc(CCc2ccccc2)o1	?	0%	5%	20µM*	-1	0
COc1ccc2oc(=O)c(-c3nc4ccccc4o3)cc2c1	4%	6%	?	2%	0	5
COc1ccc(CCNC(=O)c2ccc3c(c2)S(=O)(=O)N=C2CCCCCN23)cc1	.	.	.	.	1	10
COc1ccc(-c2cc(-c3c(O)c(OC)c4occc4c3OC)[nH]n2)cc1	?	-21%	-1%	?	-29	?
Cc1cc2c(nc1C)CCCCN2C[C@H](C)O/N=C\[C@@H](C)[C@H](OCc1ccccc1)C(C)C	-13%[10 µM]	1%[13.1 µM]	.	-12%[10 µM]	.	.
CCCCC(CC)CN1CN(CC(CC)CCCC)CC(C)(N)C1 (centres undefined)	-6%	13%	.	-3%	3	8
O=C(NC(=S)N1CCN(c2ccccn2)CC1)c1ccco1	0.18µM*	2%	-7%	3.2µM*	-5	.
COc1ccc2ccccc2c1/C=N/N1C(=O)CSC1=S	7.9µM*	?	12%	?	-28	0
CCN1CCC2(CC1)N=C(c1ccc(F)cc1)C(=S)N2	13µM*	-1%	9%	-4%	2	3
CC(C)c1ccc(NC(=S)NN(c2ccccc2)c2ccccc2)cc1	3.2µM*	3%	-6%	5µM*	-19	0
CC(C)NC(=S)N/N=C/c1ccc(C(C)(C)C)cc1	0.5µM*	-16%	9%	2.2µM*	-21	-1
COc1ccccc1CNc1nc(-c2ccc(N(C)C)cc2)nc2ccccc12	7.9µM*	.	.	?	.	.
Cc1cccc(NS(=O)(=O)c2cccc(C(=O)NCC(C)(C)N3CCOCC3)c2)c1	-33%	.	-2%	-11%	5	-5
S=c1[nH]nc(COc2ccccc2)n1/N=C/c1cccc(Cl)c1Cl	?	.	-2%	?	-8	.
CCC1Oc2ccc(C)cc2N(CC(=O)NCc2cccc(OC)c2)C1=O (centres undefined)	?	0%	-4%	22µM*	8	-3
O=Cc1cn(CCC(=O)O)nc1-c1cccc2ccccc12	3.2µM*	1%	0%	11µM*	4	4
COc1cccc(-c2oc3ccccc3c(=O)c2O)c1	6.3µM*	3%[21.7 µM]	.	7.9µM*	.	.
Cc1cc(C)n(-c2nc(NCCCO)c3c4c(sc3n2)CCCC4)n1	1.6µM*	-20%	0%	2.8µM*	-9	-11
Cc1n[nH]c(=S)n(/N=C/c2cccs2)c1=O	-42%	-11%	.	11%	?	-72*
CC1=C(C(=O)N(C(C)C)C(C)C)CC(CC(=O)NCCCN(C)C)C(=O)N1CCCN1CCCC1=O (centres undefined)	.	.	.	.	0	2
Cc1cccc(NC(=S)N2CCN(Cc3ccc4c(c3)OCO4)CC2)c1C	-109%	-7%	0%	-4%[0.365 µM]	-7	-14
O=C(CN1CCc2ccccc2C1)Nc1ccccc1C(F)(F)F	22%	.	1%	7%	20	4
Cc1ccccc1C(=O)Nc1ccccc1N1CCCCC1	?	-2%	0%	-1%	25	29
COc1ccc(CN(C)C(=O)CCNS(=O)(=O)c2ccccc2)c(OC)c1	.	.	.	.	-3	-2
SMILES	RORg inh	CBFb-RUNX1 inh	MBNL1-CUG inh	VP16 counter	Six1-Eya2 inh	CtBP-E1A blk
S=c1[nH]nc(Cc2cccs2)n1-c1ccccc1	11µM*	3%	-10%	?	3	10
CCN(C(=O)COC(=O)CCOc1ccccc1C)c1c(N)n(Cc2ccccc2)c(=O)[nH]c1=O	.	.	.	.	6	-9
CN(CC(=O)Nc1ccccc1Br)C(=O)c1cccn1C	.	.	.	.	-3	4
CCC1=C2CC[C@H]3C(=O)N(CC(=O)OC)C(=O)[C@H]3[C@H]2[C@@]2(C)C(=O)N(CC3CC3)C(=O)N2C1=O	-22%	8%	.	-17%	.	.
CCOc1ccc(C(=O)C(CCC(CN(C)C)C(=O)c2ccc(OCC)cc2)CN(C)C)cc1 (centres undefined)	10%[10 µM]	-3%	.	-98%	4	-14
Cc1ccc(NC(=O)CC2SC(=NC3CCCCC3)NC2=O)cc1 (centres undefined)	40%	3%	-14%[11.5 µM]	-15%	-8	0
O=C(Nc1nccs1)c1cc([N+](=O)[O-])ccc1Cl	.	.	?	.	-2	.
COc1ccc2c(c1)cc(C(=O)N/N=C/c1c(O)c(C(=O)O)cc3ccccc13)n2C	11µM*	.	20%	18µM*	-3	-3
O=[N+]([O-])c1ccc(NC(c2ccccc2)c2ccc3cccnc3c2O)cc1 (centres undefined)	.	.	.	.	-18	-20
COc1cccc2c1C(CO)N1C(C#N)C3CC(C(=O)O)C(C1C2)N3C (centres undefined)	7.1µM*	7%	5%	10µM*	-22	-1
O=S(=O)(NCc1ccncc1)c1ccc(F)c(F)c1	.	.	.	.	4	5
Cc1ccc(Cn2c(C(C)Nc3nc(-c4ccc(F)cc4)cs3)nc3cc(Cl)c(Cl)cc32)cc1 (centres undefined)	.	.	.	.	25	24
O=C(Nc1ccc(F)c(Cl)c1)C1CC2CCC1C2 (centres undefined)	.	.	.	.	0	13
O=C(NNC(=O)c1ccccc1F)c1cccc(S(=O)(=O)N2CCc3ccccc32)c1	.	.	.	.	-1	.
COc1cccc(/C=N/NC(=O)C(C)n2nc(C)c([N+](=O)[O-])c2C)c1O (centres undefined)	0.18µM*	?	.	0.04µM*	-89*	-66*
COc1ccc(S(=O)(=O)NNC(=O)c2cc3cc4ccccc4nc3s2)cc1	?	-8%	?	22µM*	-16	-29
Cc1ccc(CN2CCC(C(=O)Nc3cccc(-c4cccc(F)c4)c3)CC2)o1	-24%	.	-4%	10µM*	0	.
Cc1cccc(NC(=O)CN2CCN(C(=O)c3cccc(-n4cnnn4)c3)CC2)c1C	.	.	.	.	-9	15
Cc1cccc(-c2noc(CCCC(=O)Nc3ccc(C(N)=O)cc3)n2)c1	16µM*	0%	4%	11µM*	2	-1
COc1ccc(N2CCN(CCCNC(=O)Cn3c(=O)c4cccn4c4ccccc43)CC2)cc1	-10%	.	18%	8%	-10	-20
O=C1/C(=C/N(C(=O)c2ccco2)c2ccc(Cl)cc2)Sc2ccccc21	?	-5%	-7%	?	1	-8
Cc1ccc(Cl)cc1NC(=S)NN	8.9µM*	2%	-1%	?	-5	-2
O=C1c2cccc(NCCCNCCO)c2C(=O)c2cccc(NCCCNCCO)c21	.	.	.	.	-71*	-79*
